# Measurements reported in ChEMBL document CHEMBL2218924, “A broad activity screen in support of a chemogenomic map for kinase signalling research and drug discovery” (Biochem J, 2013).
# How the values were obtained:
# [1] = molecular target: T1, Protein kinase C epsilon type (Homo sapiens) (UniProt Q02156); conditions: at 1 µM
# T1 sequence (whole entry): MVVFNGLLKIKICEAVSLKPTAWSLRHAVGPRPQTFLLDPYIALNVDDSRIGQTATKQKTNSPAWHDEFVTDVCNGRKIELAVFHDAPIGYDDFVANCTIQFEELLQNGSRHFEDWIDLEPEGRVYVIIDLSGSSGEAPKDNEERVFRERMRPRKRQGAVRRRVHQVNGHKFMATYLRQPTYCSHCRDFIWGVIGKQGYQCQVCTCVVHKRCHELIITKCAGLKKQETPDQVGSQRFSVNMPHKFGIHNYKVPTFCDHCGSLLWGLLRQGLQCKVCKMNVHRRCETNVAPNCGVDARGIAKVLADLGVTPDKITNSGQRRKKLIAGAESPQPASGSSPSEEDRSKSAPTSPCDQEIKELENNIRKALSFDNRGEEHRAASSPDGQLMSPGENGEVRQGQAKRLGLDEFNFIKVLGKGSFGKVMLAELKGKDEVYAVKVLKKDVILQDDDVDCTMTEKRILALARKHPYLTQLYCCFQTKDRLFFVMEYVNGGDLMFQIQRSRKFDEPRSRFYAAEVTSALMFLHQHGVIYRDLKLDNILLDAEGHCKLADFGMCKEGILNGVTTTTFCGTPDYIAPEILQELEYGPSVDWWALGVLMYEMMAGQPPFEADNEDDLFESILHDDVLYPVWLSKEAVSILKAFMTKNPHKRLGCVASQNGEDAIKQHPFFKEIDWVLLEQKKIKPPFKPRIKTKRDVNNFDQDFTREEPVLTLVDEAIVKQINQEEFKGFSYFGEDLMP
# [2] = molecular target: T1, Protein kinase C epsilon type (Homo sapiens); conditions: at 10 µM
SMILES,residual activity [1] [%],residual activity [2] [%]
Cc1ccc(S(=O)(=O)/C=C/C#N)cc1,101,92
O=C1Nc2cc(Br)ccc2/C1=C1/Nc2ccccc2/C1=N\O,107,91
O=C1NC(=O)c2cc(Nc3ccc(F)cc3)c(Nc3ccc(F)cc3)cc21,67,73
O=[N+]([O-])c1ccc(-c2nc(-c3ccc(F)cc3)c(-c3ccncc3)[nH]2)cc1,106,99
N#CC(C#N)=C(N)/C(C#N)=C/c1ccc(O)cc1,95,89
c1ccc2c(-c3ccncc3)c[nH]c2c1,73,55
CCN(CC)CCCCN1c2ccccc2Oc2ccc(Cl)cc21,84,99
COc1cc2ncnc(Nc3ccc(O)c(Br)c3)c2cc1OC,89,83
Cc1nc2cc3nc(-c4cccs4)cnc3cc2n1C,104,89
COc1ccc(OC)c2c(=S)c3ccccc3[nH]c12,98,109
Oc1n[nH]c2nnc(-c3c(-c4ccccc4)nn4ccccc34)cc12,97,98
Oc1c2ccccc2c2c3c(cccc13)N=N2,101,84
COc1ccc(CNc2nc(N(CCO)CCO)nc3c2ncn3C(C)C)cc1,115,105
Nc1cccc(-c2cc3c(Oc4cccc(O)c4)ncnc3[nH]2)c1,120,98
Nc1n[nH]c2nnc(-c3c(-c4ccccc4)nn4ccccc34)cc12,101,41
Cc1nc(-c2ccccc2)c(-c2ccncc2)o1,108,108
O=C1NC(=O)c2c1c1c3ccccc3[nH]c1c1[nH]c3cc(Br)ccc3c21,94,102
CCC(=O)Nc1ccc2ncnc(Nc3cccc(Br)c3)c2c1,79,110
N#C/C(=C(\N)Sc1ccc(N)cc1)c1ccccc1C(F)(F)F,100,106
CO[C@H]1[C@@H](OC)C[C@H](C)[C@@H](OC)C2=CC(=O)C=C(NC(=O)/C(C)=C/C=C/[C@H](OC)[C@@H](OC(N)=O)/C(C)=C/[C@@H]1C)C2=O,100,102
O=C(Nc1cccc(Nc2nccc(Nc3cccc(C(F)(F)F)c3)n2)c1)C1CC1,95,80

SMILES,residual activity [1] [%],residual activity [2] [%]
CC#CC(=O)Nc1cc2c(Nc3ccc(F)c(Cl)c3)ncnc2cn1,90,94
CNc1cc2c(Nc3cccc(Br)c3)ncnc2cn1,96,99
O=C1NC(=O)/C(=C\c2ccc3nccnc3c2)S1,105,95
CC[n+]1c(/C=C/N(C)c2ccccc2)n(-c2ccccc2)c2ccc(-c3nc4ccccc4s3)cc21,101,107
Cc1cc2ncc(-c3ccccc3)nc2cc1C,,100
COc1ccc(S(=O)(=O)N(CCO)c2ccccc2CN(C)C/C=C/c2ccc(Cl)cc2)cc1,106,93
CO[C@H]1C[C@@H]2CC[C@@H](C)[C@@](O)(O2)C(=O)C(=O)N2CCCC[C@H]2C(=O)O[C@H]([C@H](C)C[C@@H]2CC[C@@H](O)[C@H](OC)C2)CC(=O)[C@H](C)/C=C(\C)[C@@H](O)[C@@H](OC)C(=O)[C@H](C)C[C@H](C)/C=C/C=C/C=C/1C,81,82
O=c1cc(-c2cccc3c2Sc2ccccc2S3)oc(N2CCOCC2)c1,91,94
Ic1cccc(CSc2nnc(-c3ccncc3)o2)c1,88,88
C[C@@H](N)[C@H]1CC[C@H](C(=O)Nc2ccncc2)CC1,71,31
Cc1ccc(NC2=CC(=O)c3sc(C)nc3C2=O)cc1,87,94
Cn1cc(/C=C2\C(=O)Nc3ccc(S(N)(=O)=O)cc32)c2ccccc21,90,100
N#Cc1cnc2cnc(NCc3cccnc3)cc2c1Nc1ccc(F)c(Cl)c1,81,42
COc1cc2ncnc(N3CCN(C(=O)Nc4ccc(Oc5ccccc5)cc4)CC3)c2cc1OC,96,90
CC(=O)O/N=C1\C(=C2\C(=O)Nc3cc(Br)ccc32)Nc2ccccc21,107,93
Cc1cncc2cccc(S(=O)(=O)N3CCCN(C(=O)CN)C[C@H]3C)c12,58,23
CC(=O)c1ccc(N2CCOCC2)cc1O,91,82
O=C(Nc1cccc(Nc2cc(Nc3cccc(C(F)(F)F)c3)ncn2)c1)C1CC1,90,97
Nc1nc(Nc2ccc(S(N)(=O)=O)cc2)nn1C(=S)Nc1c(F)cccc1F,30,8
c1ccc(-c2n[nH]c3c2oc2ccccc23)cc1,97,88
